Results as given in the supplement of paper PMC12669032.
Where “and” joins values, the source holds several entries; their conditions need not be identical. Equal values may be shown once.

system: Collinsella aerofaciens; assay: growth AUC relative to DMSO control (median of replicates) (fraction); higher = more growth (less inhibition), active = hit call of the paper; details: 20 µM; 24 h
How it was run: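 Three biological replicates, each grown on a separate day, were combined as a median for every value. In each, a gut bacterial monoculture in mGAM started at OD600 0.05 and grew anaerobically at 37 °C with 20 µM compound (1% DMSO), with OD600 read hourly over 24 h. Area under the growth curve was normalised against the plate median of solvent-only wells, or against row and column medians on the industrial chemical plate, after the minimum OD was set to 0.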

Structure (SMILES)	growth AUC
COP(N)(=O)SC (centres undefined)	1.04 (inactive)
COc1cc(OC)n2nc(S(=O)(=O)Nc3c(Cl)ccc(C)c3Cl)nc2n1	1.11 (inactive)
CC(C)N(C(=O)SCC(Cl)=C(Cl)Cl)C(C)C	0.953 (inactive)
O=S(=O)(c1ccc(O)cc1)c1ccc(O)cc1	0.976 (inactive)
CN(C)NC(=O)CCC(=O)O	1 (inactive)
CCN(CC)c1nc(C)cc(OP(=S)(OC)OC)n1	0.989 (inactive)
Clc1cccc(Cl)c1Cl	0.973 (inactive)
CCN(CC)C(=S)[S-].O.O.O.[Na+]	0.925 (inactive)
C#CCC1=C(C)C(OC(=O)C2C(C=C(C)C)C2(C)C)CC1=O (centres undefined)	0.985 (inactive)
CCOc1ccccc1OS(=O)(=O)NC(=O)Nc1nc(OC)cc(OC)n1	1.03 (inactive)
CNC(=O)Oc1cc(C)cc(C(C)C)c1	0.952 (inactive)
CCCCN(CC)c1c([N+](=O)[O-])cc(C(F)(F)F)cc1[N+](=O)[O-]	1.04 (inactive)
O=C(O)CCl	0.976 (inactive)
CC[C@H](C)[C@H]1O[C@]2(C=C[C@@H]1C)C[C@@H]1C[C@@H](C/C=C(\C)[C@@H](O[C@H]3C[C@H](OC)[C@@H](O[C@H]4C[C@H](OC)[C@@H](NC)[C@H](C)O4)[C@H](C)O3)[C@@H](C)/C=C/C=C3\CO[C@@H]4[C@H](O)C(C)=C[C@@H](C(=O)O1)[C@]34O)O2.O=C(O)c1ccccc1	0.553 (active)
CON(C)C(=O)Nc1ccc(Cl)c(Cl)c1	1.06 (inactive)
CCCCOC(=O)[C@@H](C)Oc1ccc(Oc2ccc(C#N)cc2F)cc1	0.984 (inactive)
Clc1cc(Cl)c(Cl)c(Cl)c1	0.922 (inactive)
CN(C)C(=O)Nc1cccc(C(F)(F)F)c1	0.997 (inactive)
CN(C)C(=O)Nc1cccc(OC(=O)NC(C)(C)C)c1	0.918 (inactive)
CCOP(=O)(NC(C)C)Oc1ccc(SC)c(C)c1 (centres undefined)	0.95 (inactive)

Structure (SMILES)	growth AUC
ClCC(Br)CBr (centres undefined)	0.992 (inactive)
O=[N+]([O-])c1c(Cl)c(Cl)cc(Cl)c1Cl	1.05 (inactive)
CCS(=O)c1c(C#N)nn(-c2c(Cl)cc(C(F)(F)F)cc2Cl)c1N (centres undefined)	1.01 (inactive)
CNC(=O)Oc1cccc2c1OC(C)(C)C2O (centres undefined)	1.01 (inactive)
CCOP(=O)(SC(C)CC)N1CCSC1=O (centres undefined)	1.05 (inactive)
CCOP(=O)(OCC)ON1C(=O)c2cccc3cccc(c23)C1=O	0.936 (inactive)
O=C(O)C(F)(F)C(F)(F)C(F)(F)C(F)(F)C(F)(F)C(F)(F)F	1.02 (inactive)
O=S1OC[C@@H]2[C@H](CO1)[C@]1(Cl)C(Cl)=C(Cl)[C@@]2(Cl)C1(Cl)Cl (some centres undefined)	0.99 (inactive) and 0.941 (inactive)
O=C(O)c1ccccc1C(=O)Nc1cccc2ccccc12	1.03 (inactive)
CCCCN(CCCC)SN(C)C(=O)Oc1cccc2c1OC(C)(C)C2	1.01 (inactive)
C[n+]1ccc(-c2cc[n+](C)cc2)cc1.O.[Cl-].[Cl-]	0.947 (inactive)
CCC(C)(CC)c1cc(NC(=O)c2c(OC)cccc2OC)on1	0.959 (inactive)
CNC(=O)Oc1cc(C)c(SC)c(C)c1	0.934 (inactive)
COC(=O)C(C)(Cl)Cl	1.01 (inactive)
Cc1cc(Cl)ccc1N=CN(C)C	1 (inactive)
Nc1cc(Cl)cc(Cl)c1	0.984 (inactive)
CCCCCCCCCc1ccc(O)cc1	0.925 (inactive)
COc1c(Cl)ccc(Cl)c1Cl	0.98 (inactive)
CC(C)(C)c1cc([N+](=O)[O-])cc([N+](=O)[O-])c1O	0.96 (inactive)
